# An excerpt weighted towards active compounds, which were near 21% of everything screened.
# CHX counter: counter-screen for Shiga toxin inhibitors: cycloheximide protein synthesis inhibition; max response, %; cell reporter, cycloheximide protein synthesis inhibition counterscreen; AID 2314; actives 12% (n = 300,000); in the data active means max response mostly above about 13%, no sharp cut-off; inactive means mostly below about 14%; further: read at 38.3 µM for the half of the compounds with a filed dose; 0% is about no effect
# Shiga inhibitor: blocks Shiga toxin action in Vero cells | Vero cells, Shiga toxin protein synthesis inhibition reporter | inhibition, % at 38.7 µM | actives 9.2% (n = 290,000) | AID 2315; in the data active means inhibition mostly above about 28%, no sharp cut-off; inactive means mostly below about 43%; further: 0% is about no effect
# AMA1-RON2 inh: disrupts binding of P. falciparum AMA1 to RON2; AID 720542; AlphaScreen AMA1-biotinylated RON2 peptide binding; Potency, µM (highest dose often 58.2 µM), without a hit: at the highest dose activity change, negative = inhibition, hits mostly inhibitors; actives 0.2% (n = 360,000);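 further: potency means the concentration at half of the fitted maximal effect; 0% = vehicle wells and -100% = peptide control; nearly all actives have a fitted effect of over 45% in size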
#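 AMA1 (3D7) with his tag at 25 nM final met compounds first, then biotinylated RON2 peptide at 25 nM; detection used donor plus acceptor beads, 10 µg/mL apiece, read by AlphaScreen after 30 min at room temperature.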
# HCV inhibitor: inhibitors of hepatitis C virus infection | Huh7.5.1 HCVcc-Cre infection, luciferase reporter, 44 h | actives 3.4% (n = 340,000) | Potency, µM (titrated, usually from 41.8 µM), for the others: at the highest dose activity change, negative = inhibition, most hits filed as inhibitors; further: potency means the concentration at half of the fitted maximal effect; on the % scale 0 is the no-effect control and ±100 the full control effect
#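 Infectious HCVcc-Cre (~0.5 moi) was added to cells just after compound, with cells seeded 4 h earlier at 1,000 per well. Luciferase activity after 44 h culture reported infection; substrate was incubated 15 min at room temperature before reading.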
# Pf growth 48h: inhibits P. falciparum growth in the first generation, 48 h | P. falciparum luciferase growth in erythrocytes, 48 h | Potency, µM (top dose mostly 28.7 µM), without a hit: at the top dose activity change, negative = inhibition, most hits filed as inhibitors | actives 5.9% (n = 310,000) | AID 504832; further: potency means the concentration at half of the fitted maximal effect; on the % scale 0 is the no-effect control and ±100 the full control effect
#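 First compound was added to culture medium, then infected red cells at 0.1% parasitemia and 2% hematocrit (final). After incubation at 37 C under 5% CO2, luciferase detection reagent was dispensed and light output recorded.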
# Pf growth 96h: inhibits malaria parasite growth, 96 h | AID 504834 | actives 6.9% (n = 320,000) | Potency, µM (series often up to 28.7 µM), for the others: top-dose activity change, negative = inhibition, actives largely listed as inhibitors | P. falciparum luciferase reporter growth, 96 h; further: potency means the concentration at half of the fitted maximal effect; on the % scale 0 is the no-effect control and ±100 the full control effect
#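 P. falciparum expressing integrated firefly luciferase grown in erythrocytes (2% hematocrit, 0.05% parasitemia final) with compounds for 96 hours at 37 C, 5% CO2. Growth inhibition read as loss of luminescence after adding luciferase detection reagent.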
# * hit, by the source's call; ? = inconclusive; . = no result shown; ! = not active in a repeat; [ ] = remark or other dose. Unless noted, the call rests on the fitted dose curve; in most records, active means well fitted curve in the direction sought with a large enough effect; inconclusive means small, poorly fitted or top-dose-only effect, or another doubt; inactive means no such curve, though single readings can be large; an effect the other way counts as inactive or inconclusive.
SMILES,CHX counter,Shiga inhibitor,AMA1-RON2 inh,HCV inhibitor,Pf growth 48h,Pf growth 96h
CCN(CC)CCNC(=O)c1ccc2c(=O)n(C3CCCC3)c(=S)[nH]c2c1,-5,-8,35%,?,2.3µM*,3%
COC(=O)c1ccc(NC(=O)c2ccccc2NS(C)(=O)=O)cc1,24*,48*,5%,-1%,29%,.
CCOC(=O)c1ccccc1NC(=O)COC(=O)c1cc([N+](=O)[O-])ccc1N1CCOCC1,.,.,?,2.2µM*,?,?
O=C(Nc1ccc(F)c(Cl)c1)c1cc(C2CCCCN2C(=O)c2ccc3c(c2)CCO3)on1 (configuration not stated),.,.,3%,.,.,.
CC(C)(C)OC(=O)NCc1ccc(CNC(=O)c2nc[nH]c2C(=O)N2CCN(C(=O)OC(C)(C)C)CC2)cc1,.,.,52%,?,?,?
Cc1ccc(OCCNC(=O)c2ccc3c(c2)OCO3)cc1,42*,66*,2%,3%,?,29%
O=C(Nc1cccc2cccnc12)c1ccccc1Cl,.,.,8%,?,.,.
COc1cccc(C(=O)N2CCC[C@@H]2C(=O)N2CCC[C@@H]2C(=O)NCc2ccccc2Cl)c1,.,.,3%,.,.,.
Cc1occc1C(=O)Nc1ccc(Br)cc1F,51*,52*,7%,-6%,.,112%
COc1ccc(C)cc1NC(=O)CN(C)S(=O)(=O)c1ccc2c(c1)CC(C)N2C(C)=O (configuration not stated),19,1,-10%,?,-22%,7.4µM*
CC(=O)N1SC(N)=NC1c1ccccc1 (configuration not stated),19,64*,0%,-1%,1%,.
CCOc1ccc(/C=N/N2CCN(Cc3ccccc3)CC2)cc1,-3,-3,?,-25%,24%,0.74µM*
NC(=O)CSc1nnc(-c2cc(-c3ccc(Cl)cc3)nc3ccccc23)o1,-3,-9,16%,11%,38%,-32%[5.75 µM]
COCc1cc(=O)[nH]c2c1c(-c1ccccc1)nn2C,2,-14,-1%,16%,8%,39%
CCC(C)N(C(=O)Cn1nnc2ccccc21)C(C(=O)NCc1ccco1)c1cccc(OC)c1 (configuration not stated),1,17,4%,-5%,-2%,10µM*
CCC1Oc2ccc(C)cc2N(CC(=O)N(Cc2cccnc2)Cc2cccc(F)c2)C1=O (configuration not stated),-3,-8,25%,20%,12µM*,98%
O=C(NCc1cccnc1)C1C2C=CC(C2)C1C(=O)Nc1cccc(C(F)(F)F)c1 (configuration not stated),.,.,-5%,.,.,.
COc1ccc(CCc2nnc(CCC(=O)NCc3ccc4ncccc4c3)o2)cc1,17*,34,6%,-24%,-1%,-21%
CC(=O)Nc1ccc(C(=O)N2CCCCC2c2cc(C(=O)NCc3ccc(F)cc3)no2)cc1 (configuration not stated),.,.,2%,.,.,.
O=C(N/N=C\c1cccnc1)c1ccc(Cl)cc1Cl,31*,54*,53%,6%,-15%,?
Cc1cc(C)c(S(=O)(=O)c2c(C)cccc2C)c(OCC(C)C)n1,6,-30,23%,?,12µM*,12µM*
COc1ccc(CCNC(=O)c2ccc(Cl)cc2)cc1,10,-8,-5%,-5%,.,?
Cc1ccc(CNC(=O)c2ccc(N3CCC4(CC3)CC(c3cccc(Br)c3)=NO4)c(NC(=O)c3cccc(C)c3)c2)cc1,.,.,-2%,-2%,?,-7%
COc1ccc(C(=O)Cn2c(=N)n(C)c3ccccc32)cc1,60*,85*,-4%,-24%,215%,-7%
CCCCc1ccc(CC(=O)Nc2cc(S(=O)(=O)N3CCOCC3)ccc2O)cc1,.,.,12%,6%,?,17%
SMILES,CHX counter,Shiga inhibitor,AMA1-RON2 inh,HCV inhibitor,Pf growth 48h,Pf growth 96h
O=C(N/N=C/c1ccc(Cl)cc1Cl)Nc1ccccc1,9.2*,28,-6%,6%,58%,111%
COC(=O)[C@]12CCCCC=C1N(Cc1ccc3c(c1)OCO3)C(=O)[C@H](CC(=O)NCC13CC4CC(CC(C4)C1)C3)C2,.,.,-25%,.,.,.
O=S(=O)(NCCc1ccccc1)c1cccs1,-2,-7,18%,-2%,17%,26%
CC(OC(=O)CCNS(=O)(=O)c1ccc(Cl)cc1)C(=O)N(C)Cc1ccccc1 (configuration not stated),.,.,3%,.,.,.
Cn1c(COc2ccccc2)nnc1SCC(=O)c1cccc([N+](=O)[O-])c1,-2,-8,-1%,?,?,?
CCOC(=O)c1c(-c2ccccc2)oc2ccc(OC(C)=O)cc12,-2,-13,28%,11µM*,6%,34%
CCCNC(=O)C1(CC2CC(c3ccccc3)=NO2)CCN(C(=O)c2ccccc2)CC1 (configuration not stated),.,.,1%,5%,12µM*,?
CC(=O)N1CCN(C(=O)c2oc3ccccc3c2C)CC1,0,-27,-15%,15%,-19%,-6%
CC(C)(C)C(=O)Nc1ccc(C(=O)COC(=O)c2ccccn2)cc1,.,.,40%,12%,.,.
COc1cccc(C(=O)Cn2c(=O)n(CC3CCCO3)c(=O)c3ccccc32)c1 (configuration not stated),1,9,-2%,-4%,.,12µM*
Cc1ccc(NS(=O)(=O)c2cc(NC(=O)c3cc(=O)[nH]c(=O)[nH]3)ccc2Cl)c(C)c1,-1,10,16%,16%,?,?
COc1ccc(-c2nc(C#N)c(N3CCCCCC3)o2)cc1,17,31,-5%,?,?,.
CC1CC(C)CN(CC(=O)Nc2cc(S(=O)(=O)N3CCOCC3)ccc2N2CCCC2)C1 (configuration not stated),.,.,6%,-2%,?,?
COc1cc(Cl)ccc1OCc1cc(C(=O)NCC(C)c2ccccc2)no1 (configuration not stated),25*,33,-1%,-27%,28%,-28%
Cc1oc2ccc(OC(=O)c3cccs3)cc2c1C(=O)OC(C)C,5,24,49%,-16%,38%,18%
CCC(C(=O)NC(N)=O)c1ccccc1 (configuration not stated),.,.,.,.,3%,4%
CN1CCN(S(=O)(=O)c2ccc(NC(=O)Nc3cccc(Cl)c3)cc2)CC1,16*,11,-13%,7.9µM*!,2.9µM*,2%
CN(C)c1ccc(C(O)Cc2nc3ccccc3n2C)cc1 (configuration not stated),25*,63*,-10%,15%,16%,9%
CC(C)c1ccc(NC(=O)C2CCC(CNC(=O)[C@@H]3Cc4ccccc4CN3)CC2)cc1 (some centres not stated),15*,17,-7%,14µM*,?,-5%

# Source: PubChem BioAssay
